Screens deposited in PubChem by The Scripps Research Institute Molecular Screening Center.
The list is not random: actives were taken first. Their share in the collection is about 1.7%.
LYPLA2 counter: blocks human lysophospholipase 2, a PME1 counter-screen. 0.38% of 320,000 active. recombinant LYPLA2, FP-Rh probe fluorescence polarization. O95372. inhibition, % at 5.9 µM. AID 2177;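 active = inhibition above the screen-wide mean plus 3 SD, limit set per campaign, cut at about 26% in these data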;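 also: 0% = LYPLA2 with DMSO and 100% = wells lacking LYPLA2 enzyme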
PAD4 FP inh: blocks human protein arginine deiminase 4. Q9UM07. recombinant PAD4, RCA probe fluorescence polarization. inhibition, % at 6.36 µM. 0.41% of 330,000 active;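 active = percent inhibition above a cutoff equal to the mean of all tested compounds plus 3 SD, cut at about 15% in these data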;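 also: 0% = PAD4 with RCA probe and DMSO and 100% = probe without PAD4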
Fam108B counter: Fam108B inhibition, counter-screen for RBBP9 inhibitors. recombinant Fam108B, FP-Rh probe fluorescence polarization. 0.33% of 300,000 active. AID 1947. inhibition, % at 9.51 µM;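 active = inhibition above the screen mean inhibition plus 3 SD, computed separately per campaign, cut at about 18% in these data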;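 also: inhibitors lower polarization as less probe binds the enzyme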
PME-1 primary: blocks human protein phosphatase methylesterase 1. inhibition, % at 5.9 µM. Q9Y570. 0.53% of 320,000 active. recombinant PME-1, FP-Rh probe fluorescence polarization;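 active = inhibition above the campaign mean of all compounds plus 3 SD, cut at about 26% in these data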;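 also: competitive labeling of PME-1 active site by serine hydrolase directed probe; 0% = PME-1 with DMSO and 100% = wells lacking PME-1 enzyme; inhibitors block probe labeling so polarization falls and inhibition rises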
LYPLA1 inh: blocks human lysophospholipase 1, a PME1 counter-screen. recombinant LYPLA1, FP-Rh probe fluorescence polarization. O75608. 0.16% of 320,000 active. inhibition, % at 5.9 µM;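 active = inhibition above the mean of all tested compounds plus 3 SD, set per campaign, cut at about 14% in these data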;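 also: inhibitors block serine hydrolase probe labeling of LYPLA1 so polarization falls; 0% = enzyme with DMSO and 100% = wells lacking LYPLA1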
Target sequence (O75608 whole entry, looked up): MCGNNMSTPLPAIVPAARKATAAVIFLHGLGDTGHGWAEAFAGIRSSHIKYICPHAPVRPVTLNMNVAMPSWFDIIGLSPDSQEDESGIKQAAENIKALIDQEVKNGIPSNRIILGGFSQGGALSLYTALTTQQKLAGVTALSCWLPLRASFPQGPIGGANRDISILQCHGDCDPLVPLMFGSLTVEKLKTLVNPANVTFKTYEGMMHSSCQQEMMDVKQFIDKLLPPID
GSTO1 inh: blocks human GSTO1 in RBBP9 counter-screen; recombinant GSTO1, activity-based probe fluorescence polarization; inhibition, % at 5.96 µM; 1.1% of 300,000 active;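 active = inhibition above the campaign mean inhibition plus 3 SD, cut at about 35% in these data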;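 also: 0% = GSTO1-1 with DMSO and 100% = wells lacking GSTO1-1 enzyme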
Target sequence (P78417 whole entry, looked up): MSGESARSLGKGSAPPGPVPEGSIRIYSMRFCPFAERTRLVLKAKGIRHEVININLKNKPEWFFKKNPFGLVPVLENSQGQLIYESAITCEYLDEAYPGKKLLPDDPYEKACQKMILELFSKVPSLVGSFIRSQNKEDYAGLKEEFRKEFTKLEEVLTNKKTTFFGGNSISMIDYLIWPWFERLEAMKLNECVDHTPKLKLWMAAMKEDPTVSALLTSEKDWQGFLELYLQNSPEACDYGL
LYPLA1 confirm: counter-screen for PME1 inhibitors: confirmation of human LYPLA1 inhibitors; shares compounds with LYPLA1 inh; recombinant LYPLA1, FP-Rh probe fluorescence polarization; inhibition, % at 5.9 µM; 69% of 480 active; AID 2233;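 active = mean inhibition across replicates above the hit cutoff set in the primary screen, cut at about 15% in these data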;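 also: loss of FP-Rh probe labeling of LYPLA1 seen as lower polarization; 0% = LYPLA1 with DMSO and 100% = wells lacking LYPLA1 enzyme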
An asterisk follows results filed as active; nt = no result shown; + = active, no number.

SMILES | LYPLA2 counter | PAD4 FP inh | Fam108B counter | PME-1 primary | LYPLA1 inh | GSTO1 inh | LYPLA1 confirm
CCc1ccc(N(C(=O)c2csnn2)C(C(=O)NC(C)(C)CC)c2cccnc2)cc1 (centres undefined) | 6 | -2 | 1 | 10 | 7 | 6 | nt
COc1ccc(NC(=O)c2ccc(C(=O)c3cc(OC)ccc3OC)cc2)cc1 | 6 | -7 | -9 | -5 | 0 | -4 | nt
O=c1[nH]n2c(=O)c3c([nH]c2c1N=Nc1cccc(C(F)(F)F)c1)CCCC3 | 1 | -1 | 9 | 71* | 16* | 3 | 15*
NC(=O)c1ccc([N+](=O)[O-])cc1SCc1ccccc1 | 15 | 0 | 7 | 6 | 3 | 6 | nt
CC1(C)CSC(=NCc2ccccc2)N1C(=O)c1cccc([N+](=O)[O-])c1 | -2 | -1 | 1 | 2 | 2 | 0 | nt
CN(C)CCCNS(=O)(=O)c1ccc(N2CCN(Cc3ccc4c(c3)OCO4)CC2)c([N+](=O)[O-])c1 | -2 | -3 | 0 | 2 | -2 | 6 | nt
COC(=O)COC(=O)c1ccc(O)cc1 | 3 | -2 | -2 | -4 | 15* | -3 | 2
COc1cc(CNCCCN2CCOCC2)c(Br)cc1OCC(=O)Nc1ccccc1C | 9 | 0 | 3 | 5 | 17* | 2 | 0
CCCCc1cc(=O)oc2cc(OCc3nn[nH]n3)c(Cl)cc12 | 17 | -2 | 5 | 0 | 22* | -7 | 21*
CC(C)CNC(=O)c1cccc(NC(=O)c2ccc3c(c2)C(=O)N(C)C3=O)c1 | 15 | 0 | 0 | 3 | 26* | 7 | 27*
CC(=O)c1ccc(N2CCN(C(=O)c3cccc(Oc4ccccc4)c3)CC2)cc1 | 67* | -2 | 0 | 4 | 48* | 8 | 62*
O=C(CCNc1ccc(Cc2ccncc2)cc1)c1cccc([N+](=O)[O-])c1 | 20 | -3 | 7 | 11 | 18* | 6 | 36*
COc1ccc(Nc2nc(-c3cc4cccc(OC)c4oc3=O)cs2)cc1 | -1 | -1 | 6 | 19 | -7 | -3 | nt
CCCCC(CCC(=O)O)(C(=O)OCC)c1csc(Nc2ccccc2)n1 (centres undefined) | -9 | 3 | -2 | -2 | -1 | -6 | nt
COC(=O)C1CCN(c2c([N+](=O)[O-])cc(C(F)(F)F)cc2[N+](=O)[O-])CC1 | 12 | -4 | 2 | 6 | 32* | 1 | 33*
COc1ccc(-c2nc(CC(=O)Nc3cccc(S(=O)(=O)NC4=NCCC4)c3)cs2)cc1 | 2 | -1 | nt | -2 | 16* | nt | -1
O=C(CSc1nnc(-c2ccc(Cl)cc2)o1)N1CCOCC1 | -4 | -7 | 4 | 1 | -5 | -3 | nt
Cc1cc2oc(C(=O)Nc3ccc(S(=O)(=O)Nc4onc(C)c4C)cc3)cc(=O)c2cc1Cl | 9 | -4 | 11 | -3 | 20* | -4 | 22*
O=C(O)c1cccc(N/N=C/c2cc(Br)cc(Br)c2O)c1 | 14 | -2 | 18 | 58* | 24* | 5 | 20*
CC1CCC(NC(=O)CN2C(=O)COc3ccc(S(=O)(=O)N4CCCC4)cc32)CC1 (centres undefined) | -2 | 7 | -6 | 3 | -4 | 3 | nt
CCCCC[C@H](O)/C=C/[C@H]1CCC(=O)[C@@H]1CCCCCCC(=O)N1CCCCC1CO (some centres undefined) | 3 | -3 | 0 | -3 | 1 | -2 | nt
COc1ccc(CCNC(=O)c2cc(C3CC3)nc3c2cnn3C(C)C)cc1 | -3 | -7 | nt | -10 | 4 | nt | nt
COC(=O)c1[nH]c2cc(OC)ccc2c1NC(=O)CN1CCN(c2cccc(C)c2)C(C)C1 (centres undefined) | 11 | -4 | 4 | 10 | 42* | 21 | 48*
O=C(CNC(=O)c1ccc(Br)cc1)N=Nc1c(O)[nH]c2ccc([N+](=O)[O-])cc12 | 15 | 1 | 0 | 10 | 1 | 19 | nt
Cc1noc(NS(=O)(=O)c2ccc(NC(=O)Nc3ccc(Cl)c(Cl)c3)cc2)c1C | 14 | -32 | 8 | 51* | 35* | -35 | 2
SMILES | LYPLA2 counter | PAD4 FP inh | Fam108B counter | PME-1 primary | LYPLA1 inh | GSTO1 inh | LYPLA1 confirm
CC1CCC(NC(=O)C2(C)CCC(=O)N2Cc2cccnc2)CC1 (centres undefined) | -1 | -2 | -2 | -3 | -1 | 4 | nt
O=C(Nc1cccc2ncccc12)c1ccc(Cl)cc1 | 0 | -1 | -1 | -2 | 29* | 9 | 3
CS(=O)(=O)N1CCN=C1SCc1ccc([N+](=O)[O-])cc1 | 5 | -1 | 4 | 4 | + | 1 | 0
C/C(=N\NC(=O)c1ccccc1[N+](=O)[O-])c1ccc(Br)s1 | 0 | 2 | 1 | 8 | -2 | -1 | nt
O=C(OC(C(=O)NCc1ccc2c(c1)OCO2)c1ccncc1)c1ccc(Cl)nc1 (centres undefined) | 2 | 4 | 2 | -10 | -1 | 7 | nt
Cc1cnc(C(=O)OC(C(=O)Nc2cc(C(F)(F)F)ccc2Cl)c2ccccc2)cn1 (centres undefined) | -9 | 0 | 2 | 4 | 32* | -2 | 0
Cc1[nH][nH]c(=O)c1N=Nc1ccc(Br)c(Cl)c1 | 11 | -7 | 10 | 11 | 24* | 10 | 18*
CN(CCCC1CCCC1)C(=O)c1cc(COc2ccc(F)c(F)c2)on1 | 12 | 5 | -4 | -6 | 16* | 0 | 28*
O=Cc1ccc(O)cc1O | 1 | -3 | -6 | -2 | 2 | 7 | nt
Cn1c(SCC(=O)C(C)(C)C)nnc1-c1ccncc1 | -5 | -6 | 1 | 1 | 0 | 0 | nt
c1ccc2[nH]c(CN3CCN(c4ncnc5c4oc4ccccc45)CC3)nc2c1 | 4 | -5 | -2 | 9 | 17* | -12 | 18*
COc1ccc(C(=O)N/N=C/c2ccc(OC)c(OS(=O)(=O)c3ccccc3)c2)cc1 | -43 | 4 | -20 | -26 | -22 | -23 | nt
O=C(CCc1c[nH]c2ccccc12)N[C@@H](Cc1c[nH]c2ccc(O)cc12)C(=O)O | 6 | -3 | 0 | 0 | -3 | 10 | nt
Cc1ccccc1NC(=O)C1CCN(S(=O)(=O)c2cccc3nonc23)CC1 | -5 | -2 | 2 | -6 | -2 | 7 | nt
O=C1NC(=S)S/C1=C\c1coc2ccccc2c1=O | 7 | -9 | 3 | 4 | 17* | 21 | -2
CSC(=NC#N)N1CCN(C(c2ccccc2)c2ccccc2)CC1 | 21 | -9 | 0 | -3 | 20* | 2 | 24*
CC1CC(C)CN(S(=O)(=O)c2ccc3c(c2)CC(C)N3C(=O)C2CC2)C1 (centres undefined) | 1 | -1 | -1 | 12 | 29* | -1 | 31*
CN(C)CCNS(=O)(=O)c1ccc(N2CCc3ccccc32)c([N+](=O)[O-])c1 | 8 | 1 | 0 | 5 | 6 | 9 | nt
CCOC(=O)NC(=O)CSc1ccc(S(=O)(=O)N(C)C2CCCCC2)cn1 | 4 | -4 | nt | 19 | 2 | nt | nt
COc1ccc(S(=O)(=O)Nc2ccc(Cc3ccncc3)cc2)cc1OC | 1 | 3 | 4 | 15 | 20* | 25 | 28*
